# Assay outcomes deposited in PubChem BioAssay by Broad Institute.
# MITF act – activators of MITF-driven TRPM1 promoter reporter, primary screen, cell-based, SK-MEL-5, luciferase, single point; AID 588334, 2011; hit rate 0.75% among 300,000; SK-MEL-5 TRPM1-promoter luciferase, 24 h; % of positive control, neutral wells = 0; activation, % at 12.5 µM;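 active means mean activation of at least 80% with every replicate also reaching 80%; inconclusive means mean reaches 80% but some replicate falls short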
# Vif inh – HIV Vif self-association inhibitors, primary screen, imaging, HEK293T, single point; HEK293T cells, Vif self-association by quenched fluorescence, 24 h; inhibition, % at 7.49 µM; hit rate 0.35% among 340,000; AID 602346, 2012; in the data active means inhibition above about 50%, passing the limit was not always enough; inconclusive means no clear call, values can overlap the other calls; inactive means below about 31%
# N-glyco inh – increase of ERlucT glycosylation luciferase signal, primary screen, N-linked glycosylation inhibitor project, D54 ERlucT cells, luminescence, set 2; D54 ERlucT glycosylation luciferase reporter, 24 h; percent of 100 nM tunicamycin response; hit rate 0.23% among 360,000; reporter increase, % at 12.5 µM;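 active means mean luciferase reporter signal, scaled so untreated is 0 and the glycosylation-blocking control 100, at or above a set limit in every replicate; inconclusive means mean reaches the limit but not every replicate does; inactive means mean below the limit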;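 further: luciferase carries N-glycosylation sites so blocking glycosylation raises the light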
# PfHsp90 yeast 2 – growth inhibition of PfHsp90-expressing yeast, primary screen, antimalarial PfHsp90 inhibitor project, S. cerevisiae, BacTiter-Glo luminescence, single point, set 2; BacTiter-Glo ATP, 48 h; yeast lacking PDR1 and PDR3 efflux regulators; hit rate 0.32% among 310,000; inhibition, % at 9.4 µM;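 active means every replicate shows inhibition above about 80%, whatever the replicate mean, limit read from the data; inconclusive means mean inhibition reaches the set limit but some replicate falls short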
# esBAF inh – Bmi1 luciferase reporter increase in mESCs, primary screen, esBAF inhibitor project, mouse ES cells, Bmi1 luciferase knock-in, single point; 24 h; 100% = twice the neutral-well signal; reporter increase, % at 12.5 µM; hit rate 2% among 350,000; in the data active means activation above about 40%; inconclusive means no clear call, values can overlap the other calls;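 further: a rise in the Bmi1 reporter signal indicates esBAF inhibition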
# Wnt act – Wnt/beta-catenin pathway activators, primary screen, cell-based, plate reader, single point. Wnt/beta-catenin reporter cell assay, activator. activation, % at 9.35 µM. hit rate 1.2% among 300,000; in the data active means activation above about 30%, passing the limit was not always enough; inconclusive means no clear call, values can overlap the other calls
# Hits are given with their value; . = inactive; ? = inconclusive; / = no result shown. The list is not random: actives were taken first. Their share in the collection is about 3%.
SMILES,MITF act,Vif inh,N-glyco inh,PfHsp90 yeast 2,esBAF inh,Wnt act
CN(C)C(=O)[C@@H]1[C@@H](CO)[C@@H]2Cn3c(ccc(C4=CCCCC4)c3=O)[C@H]1N2Cc1cccnc1,/,/,/,/,.,/
C/C(=N\Nc1nccnc1Cl)c1ccc(F)cc1,.,.,.,.,/,.
COc1ccc(-c2ccccc2C2=CC(=O)CC(C)(C)C2=O)cc1,/,/,.,/,.,.
CCC(=O)n1nc(-c2ccco2)nc1SCc1ccccc1,.,.,.,.,.,.
Cn1c(-c2ccc([N+](=O)[O-])cc2)nc2ccccc21,.,.,.,.,.,32.4
Cc1[nH]n(-c2cccc(Cl)c2)c(=O)c1C=NC12CN3CN(CN(C3)C1)C2,.,.,.,.,.,/
O=C(NNC(=O)c1ccccc1F)c1cccc(-n2cccc2)c1,.,/,.,.,45.4,.
N/C(=N\NC(=O)Nc1ccccc1)c1ccccn1,/,.,.,/,/,36
COc1ccccc1NC(=O)c1oc2ccccc2c1C,/,/,.,/,47,/
COc1ccc(NC(=O)CN(c2cccc(F)c2)S(C)(=O)=O)cc1OC,.,.,.,.,.,/
C#CCN(C[C@H]1[C@H](OC(=O)NCc2ccccc2F)[C@H](OC(=O)NCc2ccccc2F)C[C@@H](C(=O)OC)[C@H]1C(=O)OC)S(=O)(=O)c1ccc(C)cc1,/,.,.,/,.,.
Cc1cccc(C)c1OCc1cc(C(=O)N2CCN(c3ccc(F)cc3)CC2)no1,.,.,.,.,45,.
Fc1ccccc1CSc1nnc(-c2cccnc2)o1,.,.,.,.,/,40
COc1ccc(CC(=O)OCC(=O)Nc2cccc(Br)c2)cc1,.,74,.,.,/,.
CN(C(=O)c1ccc2c(c1)S(=O)(=O)N=C1CCCCCN12)c1ccccc1,.,.,.,/,.,.
Cc1nc2ccc(NC(=O)c3ccc(Cl)s3)cc2s1,87.1,.,.,.,79.0,.
C[C@H](CO)N1C[C@H](C)[C@@H](CN(C)C(=O)c2ccccc2)OCCCC[C@H](C)Oc2ccc(NC(=O)Nc3ccccc3)cc2C1=O,/,/,/,/,.,/
COc1ccccc1/C=C1/C(=O)N(c2cc(C)cc(C)c2)C(c2cccc([N+](=O)[O-])c2)S1(=O)=O (stereo unspecified),.,.,.,.,.,.
CCc1cccc(NC(=O)c2cc(S(=O)(=O)N(C)C)ccc2N2CCCC2)c1,.,.,39,.,.,.
OC[C@@H]1[C@@H]2c3ccccc3NC[C@@H]2N1CC1CCCCC1,/,/,/,/,.,/
O=C(/C=C/c1ccc(O)c(O)c1)c1ccccc1O,.,.,.,.,/,46.6
Cc1ccc(C(=O)n2c(-c3ccccc3)cnc2SCC(=O)Nc2ccccc2)cc1,.,.,.,.,/,.
CCC(=O)N/C(N)=N/c1nc2ccccc2o1,?,.,.,.,/,.
c1ccc2nc3c(nc2c1)[nH]c1ccccc13,.,/,/,.,/,93
COc1ccc2c(c1)OC[C@H]1[C@H]2N2C(=O)[C@H](C)NC(=O)[C@@]2(C)[C@H]1c1ccccc1,.,.,.,.,.,.
SMILES,MITF act,Vif inh,N-glyco inh,PfHsp90 yeast 2,esBAF inh,Wnt act
CN(C)CC(O)c1ccc(C=Cc2ccc(Cl)cc2)cc1 (stereo unspecified),.,.,.,.,49.0,?
COc1cc(OC)c(C2=Nc3ccc(Br)cc3C(c3ccccc3)N2CC(=O)NN)cc1OC (stereo unspecified),.,.,.,.,/,37
Fc1ccc(NC(=S)N/N=C/c2ccc(F)c(F)c2)c(F)c1,/,109.7,.,.,.,/
COc1ccccc1C(=O)Nc1cc2ccccc2oc1=O,.,.,.,.,.,/
COc1ccc(NC(=O)c2noc3c2CCC3)cc1,/,?,.,/,94.9,.
O=C(COC(=O)c1cccs1)c1ccc2ccccc2c1,/,.,.,.,42.2,32.2
Cc1n[nH]c(=O)c2c(NC(=O)CSc3c(Cl)cccc3Cl)oc(C)c12,.,.,.,.,/,.
COC(=O)c1c(-c2ccccc2OC)sc2ccccc12,.,.,.,.,.,.
O=S(=O)(Cc1cc(-c2ccccc2Cl)no1)c1ccccc1,90,.,.,.,53,.
CCOC(=O)C1=CC[C@@H](c2ccccc2Cl)N(S(=O)(=O)c2ccc(C)cc2)[C@H]1C(=O)OCC,.,.,.,.,.,.
COc1ccc(S(=O)(=O)N2CCCCC2)cc1NC(=O)CSc1nnc(C2CC2)n1C,/,.,.,.,.,.
O=C(NCCc1c[nH]c2ccccc12)c1ccccc1,.,.,.,.,.,.
CC(C)(C)NC(=O)C(c1ccc(F)cc1)N(Cc1ccccc1Cl)C(=O)c1ccn[nH]1 (stereo unspecified),/,.,.,.,/,.
CCOC(=O)C1(C)C=C(Nc2cccc(OC)c2)C(=O)N1c1ccccc1 (stereo unspecified),/,.,.,.,/,43
COc1ccc(C(=O)CC(=O)c2ccc(OC)cc2)cc1,.,.,.,.,.,.
Cn1c(=NC(=O)c2ccccc2[N+](=O)[O-])sc2cccc(F)c21,99.9,.,.,.,.,?
Cc1ccc(-c2csc(NC(=O)c3cccc(C)c3)c2C(=O)O)cc1,/,.,.,.,/,40
CCOc1ccc(OCCSc2nc3ccccc3o2)cc1,.,.,.,.,/,/
O=C(NCCCCc1ccccc1)c1ccccc1,.,.,.,.,/,.
O=C(/C=C/c1cc2ccccc2o1)c1ccccc1O,?,.,.,.,/,38.7
O=C(O)c1ccc(-c2noc(-c3ccc(F)cc3)n2)cc1,.,.,.,.,.,.
CC(C)(C)c1cc(C(=O)Nc2ccccc2)ccn1,/,.,.,.,.,.
COc1ccccc1N1CCN(/N=C/c2cccc(Cl)c2)CC1,/,.,.,.,99.7,42.1
CCn1c2ccccc2c2cc(NC(=O)c3cc(OC)c(OC)c(OC)c3)ccc21,.,.,27,.,.,.
O=C(N/N=C/c1ccccn1)c1cc(-c2ccc(Br)cc2)nc2ccccc12,.,.,.,106,/,.
O=C1/C(=C/Nc2cccc([N+](=O)[O-])c2)CCc2ccccc21,.,.,.,.,/,90
NC(=O)c1c(NC(=O)c2ccccc2F)sc2c1CCCC2,.,.,.,.,64.9,.
COc1ccc(C(=O)C(=NNc2ccccc2)c2ccc(OC)cc2)cc1,.,.,.,.,.,.
CC1(C)CC(=O)C=C(c2ccc(-c3ccc(S(C)(=O)=O)cc3)cc2)C1=O,/,/,.,/,65,.
CN(Cc1ccccc1)C(=O)C1CCCN(Cc2cccc(Cl)c2)C1 (stereo unspecified),.,.,.,.,.,.
